{"source": "PubChem BioAssay (NCATS)", "key": {"[1]": {"molecular_target": "Arylsulfatase A (Homo sapiens) (UniProt P15289)", "sequence (P15289 whole entry, looked up)": "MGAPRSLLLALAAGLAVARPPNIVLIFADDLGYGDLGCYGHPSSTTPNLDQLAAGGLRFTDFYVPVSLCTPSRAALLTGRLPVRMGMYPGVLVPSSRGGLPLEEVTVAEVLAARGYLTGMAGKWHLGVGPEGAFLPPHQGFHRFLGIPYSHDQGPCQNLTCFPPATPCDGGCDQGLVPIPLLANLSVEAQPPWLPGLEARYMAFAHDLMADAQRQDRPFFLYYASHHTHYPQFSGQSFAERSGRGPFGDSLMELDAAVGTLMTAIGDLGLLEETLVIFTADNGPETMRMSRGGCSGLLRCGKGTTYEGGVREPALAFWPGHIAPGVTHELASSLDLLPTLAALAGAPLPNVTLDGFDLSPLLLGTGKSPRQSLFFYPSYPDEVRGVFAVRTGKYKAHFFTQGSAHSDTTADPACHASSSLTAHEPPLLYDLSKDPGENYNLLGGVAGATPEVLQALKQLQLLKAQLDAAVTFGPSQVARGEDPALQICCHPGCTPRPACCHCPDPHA", "experiment": "qHTS screen for enhancers of Arylsulfatase A (ASA1): LOPAC Validation Assay (AID 720538)", "in_short": "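SV40-transformed skin fibroblasts from an MLD patient (ASA-I179S) were treated with compounds for 48h at 37 degree C, then lysed with 0.5mM pNCS final substrate for 14h at room temperature; NaOH stop, fluorescence read (Ex=525 nm; Em=598 nm).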"}, "[2]": {"experiment": "qHTS for compounds that reverse cellular toxicity of Amyloid beta (A-beta) peptide in yeast: LOPAC Validation Assay (AID 720559)", "in_short": "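Yeast cells expressing toxic A-beta were combined with pinned compounds in growth medium and incubated 48 hr at 30 C. Growth was read as absorbance at 600 nm and normalized to DMSO and to an equimolar FeCl3/clioquinol positive control.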"}, "[3]": {"experiment": "qHTS for small molecule inhibitors of Yes1 kinase: Counter Assay (AID 686950);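 also: no kinase present so only ADP-Glo detection of a fixed ADP amount is tested; luminescence from ADP-Glo reporting ADP in a fixed ATP and ADP mixture; series mostly up to about 77 µM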", "in_short": "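Enzyme-free detection counter-screen: compounds preincubated 20 min in buffer, then 0.08 mM ATP plus 0.02 mM ADP added for 60 min at room temperature; ADP-Glo luminescence. Buffer 50 mM Tris pH 7.5, 10 mM MgCl2, 150 mM NaCl; normalized to ATP+ADP and ATP-only controls.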"}}, "note": "Results filed as inconclusive are left out. Active and inactive are the calls of the source. Calls follow the shape of the dose curve; as a rule, active = well fitted curve in the direction sought with a large enough effect; inconclusive = small, poorly fitted or top-dose-only effect, or another doubt; inactive = no such curve, though single readings can be large; an effect the other way counts as inactive or inconclusive.", "data": [{"smiles": "O=c1c2ccccc2nc2n1CCc1c-2[nH]c2ccccc12", "values": [{"measurement": "outcome", "setting": "[1]", "result": "inactive"}, {"measurement": "outcome", "setting": "[2]", "result": "inactive"}]}, {"smiles": "CS(=O)(=O)N1CCN(Cc2cc3nc(-c4cccc5[nH]ncc45)nc(N4CCOCC4)c3s2)CC1", "values": [{"measurement": "outcome", "setting": "[3]", "result": "inactive"}]}, {"smiles": "CC(NCc1ccc2c(c1)nc(NC(=O)c1ccc(-c3cn[nH]c3)s1)n2CC(C)(C)O)C(C)(C)C", "note": "(centres undefined)", "values": [{"measurement": "outcome", "setting": "[3]", "result": "inactive"}]}]}
